# According to PubChem BioAssay AID934 (National Center for Advancing Translational Sciences (NCATS), 2007):
# Inconclusive results are not listed. The source made the active and inactive calls. Calls follow the shape of the dose curve; as a rule, active = well fitted activation curve with a large enough effect; inconclusive = small, poorly fitted or top-dose-only effect; inactive = flat fitted curve, though single readings scatter.
# Assay: Parental Cell Counter Screen for Stat Signaling Pathway Assay
# Settings: ME-180 (cervical carcinoma) parental cells, blue fluorescence artefact counter-screen; series mostly up to 38.3 µM; activity (fluorescence increase): at the top concentration
# Description: NIH Molecular Libraries Screening Centers Network [MLSCN] NIH Chemical Genomics Center [NCGC] MLSCN Grant: None NCGC Assay Overview: This assay is a counter screen for the Stat signaling pathway assay (PubChem AID 446). The Stat assay is cell-based and measures Interleukin 6 (IL-6) mediated modulation of a beta-lactamase reporter gene controlled by a STAT inducible element (SIE-bla cells, Invitrogen). IL-6 is a cytokine that signals via the JAK/STAT pathway and is implicated in cancer and inflammation. […] Compounds active in the parental ME-180 cells are likely fluorescent.
# NCGC Assay Protocol Summary: Cells were trypsinized, washed in assay medium (AM, OPTI MEM with 0.5% fetal bovine serum, 0.1 mM nonessential amino acids, 1 mM sodium pyruvate, 10mM HEPES pH 7.3, 100U/ml penicillin, and 100 ug/ml streptomycin) and suspended at […] in AM. Approximately 2500 cells in 5 uL/well was dispensed into 1536-well plates and the cells were incubated overnight at 37 C. 23 nL of compound were delivered by a pin tool and 1 uL of IL-6 (40 pM final concentration in AM) was added. After plates were incubated at 37 C for 5 hrs, 1uL of detector mix (LiveBLAzerTM, Invitrogen) was added, the plates incubated at room temperature for 2.5 hrs, and fluorescence intensity at 460 and 530 nm emissions was measured at 405 nm excitation by an Envision (Perkin Elmer).
SMILES,activity (fluorescence increase),Potency
COc1cc2nc(-c3ccccc3)nc(N3CCCC3)c2cc1OC,4.63% (inactive),–
CCSc1nc(N)c(C#N)c(-c2ccccc2Cl)c1C#N,13.9% (inactive),–
Cc1ccc(S(=O)(=O)N2CCN(c3nc(C)c4c(c3C#N)CC(C)(C)OC4)CC2)cc1,22.2% (inactive),–
CCCCCCc1cc2cc(-c3nnc(-c4ccccc4O)o3)c(=O)oc2cc1O,–,0.0126 µM (active)
N/C(=N\O)c1cn([C@@H]2O[C@@H](CO)[C@H](O)[C@@H]2O)c2ncnc(NO)c12,18.9% (inactive),–
COc1cccc2c1[C@H](CO)N1[C@H](C#N)[C@@H]3C[C@H](C(=O)O)[C@@H]([C@@H]1C2)N3C,12.3% (inactive),–
COc1ccc(C[C@@H]2C(=O)N[C@H](C)C(=O)N(C)[C@@H]3Cc4ccc(cc4)Oc4cc(ccc4O)C[C@H](C(=O)N[C@@H](C)C(=O)N[C@H](C)C(=O)N2C)N(C)C3=O)cc1,10.4% (inactive),–
CC[C@@H]1CN2CCc3cc(OC)c(OC)cc3[C@H]2C[C@@H]1C[C@@H]1NCCc2cc(OC)c(OC)cc21,9.35% (inactive),–
Cc1ccc(CNC(=O)c2cc3c(=O)n4ccccc4nc3n(CC3CCCO3)c2=N)cc1 (stereo not drawn),–,10 µM (active)
COc1cccc2c1C(=O)c1c(O)c3c(c(O)c1C2=O)C[C@@](O)(C(=O)CO)C[C@@H]3O[C@H]1C[C@H](N)[C@H](O)[C@H](C)O1,17.6% (inactive),–
CC1CCN(CC[S-])CC1.O.O.[Cl][Pt],28.3% (inactive),–
Cc1oc2cc(O)cc(C)c2c(=O)c1-c1cnn(-c2ccccc2)c1,10.2% (inactive),–
CN(C)CCCn1c2c3ccccc3ccc2c2oc(=O)c3ccccc3c21,–,12.6 µM (active)
Nc1ncnc2c1ncn2[C@@H]1O[C@H](CO)[C@@H](O)[C@H]1O,1.85% (inactive),–
CC(C)C[C@H]1C(=O)N2CCC[C@H]2[C@]2(O)O[C@](NC(=O)[C@@H]3C=C4c5cccc6[nH]c(Br)c(c56)CC4N(C)C3)(C(C)C)C(=O)N12 (stereo partly drawn),11.1% (inactive),–
CC[C@@H]1CN2CCc3cc(OC)c(OC)cc3[C@H]2C[C@@H]1C[C@H]1NCCc2cc(OC)c(OC)cc21,7.48% (inactive),–
CC(=O)Oc1ccc(C(c2ccc(OC(C)=O)cc2)c2ccccn2)cc1,10.2% (inactive),–

SMILES,activity (fluorescence increase),Potency
CC1(C)Cc2c(C#N)c(NCCc3ccccc3)nc(-c3ccco3)c2CO1,–,5.01 µM (active)
O=C(O)CCc1c2ccc(=O)c(O)c-2oc2c(O)c(O)ccc12,-1.89% (inactive),–
CC(C)N1CC=C2C(C#N)=C(N)C(C#N)(C#N)C(c3ccccc3)C2C1 (stereo not drawn),–,5.01 µM (active)
CN(C)S(=O)(=O)c1ccc2c(c1)/C(=C/c1cc3c([nH]1)CCCC3)C(=O)N2,1.89% (inactive),–
ClC(=Nc1cccc2ccccc12)N(c1ccccc1)c1ccccc1,7.48% (inactive),–
COc1ccc2c(c1)c1c(C)c3cnccc3c(C)c1n2CCCN,–,31.6 µM (active)
Cn1c(N2CCOCC2)nc2c1c(=O)n(Cc1ccc(Cl)c(Cl)c1)c(=O)n2C,13% (inactive),–
C=C1C(=O)O[C@@H]2[C@H]3O[C@]3(C)CCC=C(C)CC[C@@H]12,-1.87% (inactive),–
Nc1ncnc2c1ncn2[C@@H]1O[C@@H](CO)[C@H](O)[C@@H]1O,11.2% (inactive),–
COc1cccc2c1C(=O)c1c(O)c3c(c(O)c1C2=O)C[C@](O)(C(=O)CO)C[C@H]3O[C@@H]1C[C@H](N)[C@H](O)[C@H](C)O1,10.3% (inactive),–
OC[C@@H]1O[C@@H](n2cnc3c(SCc4ccccc4)ncnc32)[C@@H](O)[C@H]1O,0.926% (inactive),–
CC1CCN(c2oc(-c3ccccc3Cl)nc2C#N)CC1,6.48% (inactive),–
COc1cccc2c1C(=N)c1c(O)c3c(c(O)c1C2=O)C[C@](O)(C(C)=O)C[C@@H]3O[C@H]1C[C@H](N)[C@@H](O)[C@H](C)O1,16% (inactive),–
CCC(=O)Nc1nc(C)c(Oc2ccccc2)c(=O)[nH]1,1.85% (inactive),–
COc1c2c(nc3ccccc13)O[C@@H]([C@@](C)(O)CO)C2,9.35% (inactive),–
N=C(N)SCc1cccc2c(=O)cc(-c3ccccc3)oc12,8.49% (inactive),–
